In the supplement of paper PMC12340641:
Where a name gives a salt, the structure may show the parent alone.

Target: IKZF1 (dCK*-IKZF1 fusion in HEK293FT) (UniProt Q13422)
Test: inhibition of IKZF1 HTRF signal (DMSO = 0%, pomalidomide 10 uM = 100%); higher = lower IKZF1 protein level
Details: compound concentration: 5 uM, overnight (~20 h)
In short: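 Values are percent inhibition of IKZF1 signal, normalised plate by plate against vehicle and a reference degrader. HEK293FT cells stably expressing an IKZF1 fusion were seeded at 2000 per well in 384-well plates and exposed to 5 μM compound in single wells overnight at 37 °C. After 30 min lysis at room temperature, lysates were incubated overnight with a commercial HTRF total-IKZF1 antibody kit, and the background-subtracted 665/620 nm time-resolved FRET ratio was read. On each plate, vehicle was set at 0% and the reference degrader at 100%.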

IKZF1 (dCK*-IKZF1 fusion in HEK293FT), sequence (Q13422 whole entry, looked up, the tested form may be a part): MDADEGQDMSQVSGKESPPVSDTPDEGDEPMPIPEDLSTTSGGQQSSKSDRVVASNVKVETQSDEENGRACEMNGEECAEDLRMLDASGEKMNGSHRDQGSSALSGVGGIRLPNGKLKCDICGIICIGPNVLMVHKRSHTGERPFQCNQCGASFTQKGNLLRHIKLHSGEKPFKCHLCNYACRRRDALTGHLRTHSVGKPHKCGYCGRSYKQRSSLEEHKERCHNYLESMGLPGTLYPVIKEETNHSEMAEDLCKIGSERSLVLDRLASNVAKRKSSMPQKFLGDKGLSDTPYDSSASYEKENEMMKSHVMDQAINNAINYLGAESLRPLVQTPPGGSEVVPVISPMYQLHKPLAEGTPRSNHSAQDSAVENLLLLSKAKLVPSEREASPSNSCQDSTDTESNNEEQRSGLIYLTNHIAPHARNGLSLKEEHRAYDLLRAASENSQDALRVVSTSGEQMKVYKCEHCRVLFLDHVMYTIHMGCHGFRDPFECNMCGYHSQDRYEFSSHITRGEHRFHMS

Row | SMILES | inhibition of IKZF1 HTRF signal
1 | N=c1ccn2c(n1)O[C@H]1[C@H](O)[C@@H](CO)O[C@H]12 [Cyclocytidine HCl] | -19.3%
2 | NCCNc1ccc(NCCN)c2c1C(=O)c1ccncc1C2=O.O=C(O)/C=C\C(=O)O.O=C(O)/C=C\C(=O)O [Pixantrone (dimaleate)] | -28.2%
3 | c1ccc(C(NCc2cccnc2)(c2ccccc2)c2ccccc2)cc1 | -26.2%
4 | C=CC(=O)Nc1cccc(Oc2nc(Nc3ccc(N4CCN(C)CC4)cc3)ncc2Cl)c1 | 23.4%
5 | O=c1[nH]c(=O)n([C@H]2C[C@H](O)[C@@H](CO)O2)cc1F [Floxuridine] | 14.5%
6 | COc1ccc(CCN(C)CCc2ccc(OC)c(OC)c2)cc1OC | -8.39%
7 | Cc1cc(Nc2ncc(Cl)c(Nc3ccccc3S(=O)(=O)C(C)C)n2)c(OC(C)C)cc1C1CCN(CC(=O)NCCNc2cccc3c2C(=O)N(C2CCC(=O)NC2=O)C3=O)CC1 (centres undefined) | 24.5%
8 | CCCCCCCC/C=C\CCCCCCCC(=O)NCCO [oleoylethanolamide] | -34.1%
9 | Cn1c(=O)n(-c2ccc(C(C)(C)C#N)cc2)c2c3cc(-c4cnc5ccccc5c4)ccc3ncc21 [Dactolisib (BEZ235, NVP-BEZ235)] | 46.7%
10 | COc1cc(CN(CCN)C(=O)c2cccs2)ccc1OCc1ccccc1 | -24.8%
11 | Clc1ccc(C(Cn2ccnc2)OCc2ccc(Sc3ccccc3)cc2)c(Cl)c1 (centres undefined) [Fenticonazole nitrate] | -51.2%
12 | CC(C)/N=c1\cc2n(-c3ccc(Cl)cc3)c3ccccc3nc-2cc1Nc1ccc(Cl)cc1 | 16.2%
13 | CN(C)CCOC1=Cc2ccccc2Sc2ccc(Cl)cc21 [zotepine] | -37.7%
14 | O=c1[nH]c2ccccc2n1C1CCN(CCOc2ccccc2)CC1 [oxiperomide] | 23.7%
15 | O=C(Nc1ccc2[nH]ccc2c1)c1ccccc1 | -24.8%
16 | Cn1c(NCCN(CCO)CCCc2ccc([N+](=O)[O-])cc2)cc(=O)n(C)c1=O [nifekalant] | -33.5%
17 | COC1CCN(c2cccc(-c3cc(NC(C)=O)nc(-n4nc(C)cc4C)n3)n2)CC1 | -25.1%
18 | C=C1/C(=C\C=C2/CCC[C@]3(C)[C@@H]([C@H](C)CCCC(C)(C)O)CC[C@@H]23)C[C@@H](O)C[C@@H]1O [Calcitriol] | -12.4%
19 | CSCC1CN(/N=C/c2ccc([N+](=O)[O-])o2)C(=O)O1 (centres undefined) [Nifuratel] | -39.4%
20 | NC(=O)N1c2ccccc2CC(=O)c2ccccc21 | 17.9%

Row | SMILES | inhibition of IKZF1 HTRF signal
21 | COc1cccc2c1C(=O)c1c(O)c3c(c(O)c1C2=O)C[C@@](O)(C(=O)CO)C[C@@H]3O[C@H]1C[C@H](N)[C@H](O[C@@H]2CCCCO2)[C@H](C)O1 [Pirarubicin] | 37.3%
22 | Cc1cc(Nc2ncc(Cl)c(Nc3ccccc3S(=O)(=O)C(C)C)n2)c(OC(C)C)cc1C1CCN(CCOCCOCCNC(=O)CNc2cccc3c2C(=O)N(C2CCC(=O)NC2=O)C3=O)CC1 (centres undefined) | 66.9%
23 | OC(c1cc(C(F)(F)F)nc2c(C(F)(F)F)cccc12)C1CCCCN1 (centres undefined) [Mefloquine HCl] | -25.2%
24 | NC(=S)N/N=C/c1ncccc1N [Triapine] | -21.7%
25 | CNC(=O)Nc1ccc(-c2nc(N3CC4CCC(C3)O4)c3cnn(C4CCC5(CC4)OCCO5)c3n2)cc1 | 70.5%
26 | CN1CCN(CCCN2c3ccccc3Sc3ccc(Cl)cc32)CC1 | -26.7%
27 | CNC(=O)c1cccc(-c2ccc3c(N4CCOC[C@@H]4C)nc(N4CCOC[C@@H]4C)nc3n2)c1 [Vistusertib (AZD2014)] | 69.4%
28 | CCCCC1C(=O)N(c2ccccc2)N(c2ccc(O)cc2)C1=O (centres undefined) | -36.3%
29 | c1ccc2c(c1)CCC[C@H]2Nc1nc2ccccc2[nH]1 | -34.6%
30 | CCC(=O)O[C@@H]1CC(=O)O[C@H](C)C/C=C/C=C/[C@H](OC(C)=O)[C@H](C)C[C@H](CC=O)[C@H](O[C@@H]2O[C@H](C)[C@@H](O[C@H]3C[C@@](C)(OC(C)=O)[C@@H](OC(=O)CC)[C@H](C)O3)[C@H](N(C)C)[C@H]2O)[C@H]1OC [Midecamycin Acetate] | -24.1%
31 | COc1cc2c(cc1OC)[C@@H]1Cc3ccc(OC)c(OC)c3CN1CC2 [Rotundine] | 14.2%
32 | O=C(N/N=C/c1ccc([N+](=O)[O-])o1)c1ccc(O)cc1 | 10.2%
33 | OC1(c2ccc(Cl)c(C(F)(F)F)c2)CCN(CCCC(c2ccc(F)cc2)c2ccc(F)cc2)CC1 | -28.8%
34 | CC[C@@]1(O)C(=O)OCc2c1cc1n(c2=O)Cc2cc3cc(O)ccc3nc2-1 [10-Hydroxycamptothecin] | 38.4%
35 | NS(=O)(=O)Cc1noc2ccccc12 [zonisamide] | -28.2%
36 | O=C(Nc1cccc(C(F)(F)F)c1)Nc1ccc(Br)cc1-c1nnn[nH]1 | -23.4%
37 | Oc1c(Cl)cc(Cl)c(Cl)c1Cc1c(O)c(Cl)cc(Cl)c1Cl [Hexachlorophene] | -78.9%
38 | CCCCOC(=O)c1ccc(N)cc1 | -30.3%
39 | CCN(CC)CCOc1ccc2c(c1)C(=O)c1cc(OCCN(CC)CC)ccc1-2 | -2.01%
